Results published in PubChem BioAssay.
Several values for one entry are separate records, joined by “and”; a condition that tells them apart may be missing. Equal entries are not always repeated. Activity calls are given as the source filed them. Rule as the data show it, unless noted: active = inhibition above about 80%; inactive = the rest.

Columns and labels:
[1] = growth inhibition, single agent and combos, cell-based, chromothripsis tumors, cisplatin or BGB combos (AID 1671450); details: HDN33 neuroblastoma cells, stronger effect = higher value;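 also: cells exposed to compound for four days; 0% = vehicle DMSO and 100% = cell killing by high DMSO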
[2] = growth inhibition, single agents and combos, ICB984, cell-based, cisplatin or BGB combos, synergistic combos for chromothripsis tumors (AID 1671451; call rule not given here;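 also: cells exposed for 96 hours before readout; 0% = vehicle DMSO and 100% = killing by high DMSO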); details: ICB984 medulloblastoma cells, drug combinations, stronger effect = higher value
[3] = growth inhibition, single agents and combos, LFS_MB_1R, cell-based, cisplatin or BGB combos, synergistic combos for chromothripsis tumors (AID 1671452); details: LFS_MB_1R medulloblastoma cells, stronger effect = higher value;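 also: cells exposed for 96 hours before readout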
[4] = growth inhibition, single agents and combos, HTB85, cell-based, BGB or cisplatin IC20 combos, synergistic combos for chromothripsis tumors (AID 1671453); details: HTB85 osteosarcoma cells, drug combinations, stronger effect = higher value;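 also: cells exposed for 96 hours before readout; 0% = vehicle DMSO and 100% = high DMSO killing control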
[5] = growth inhibition, single agents and combos, CRL2098, cell-based, BGB or cisplatin IC20 combos, synergistic combos for chromothripsis tumors (AID 1671454); details: CRL2098 osteosarcoma cells, drug combinations, stronger effect = higher value;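 also: cells exposed for 96 h before readout; 0% = vehicle DMSO and 100% = killing by high DMSO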
[6] = growth inhibition, single agents and combos, HD-MB03, cell-based, BGB or cisplatin IC20 combos, synergistic combos for chromothripsis tumors (AID 1671455; in the data active = inhibition above about 83%;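 also: 0% = vehicle DMSO and 100% = high DMSO as cytotoxic control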); details: HD-MB03 medulloblastoma cells, stronger effect = higher value
[7] = growth inhibition, single agents and combos, UWB1.289, cell-based, BGB or cisplatin combos, synergistic combos for chromothripsis tumors (AID 1671456); details: UWB1.289 ovarian carcinoma cells, stronger effect = higher value;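 also: cells exposed to compound for four days; 0% = vehicle DMSO and 100% = killing by high DMSO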
[8] = growth inhibition, single agents and combos, LFS_MB_2R, cell-based, cisplatin combos, synergistic combos for chromothripsis tumors (AID 1671457); details: LFS_MB_2R medulloblastoma cells, stronger effect = higher value;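 also: cells exposed to compound for four days before readout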
[9] = growth inhibition, MDA-MB-436, cell-based, BGB or cisplatin combos, synergistic combos for chromothripsis tumors (AID 1671458; call rule not given here;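 also: cells exposed for 96 hours; 0% = vehicle DMSO and 100% = killing by high DMSO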); details: MDA-MB-436 breast carcinoma growth inhibition, drug combinations, stronger effect = higher value
[10] = UWB1.289_BRCA1 ovarian cancer growth, cell-based, BGB or cisplatin combinations (AID 1671459); details: UWB1.289 BRCA1 ovarian carcinoma, drug combinations, stronger effect = higher value
[11] = drug combination toxicity in non-malignant astrocytes – cell-based, BGB or cisplatin IC20 combos, cytotoxicity control for chromothriptic childhood tumor combination screen (AID 1671460); details: Human astrocytes, viability inhibition, drug combinations, at 0.5 µM, stronger effect = higher value;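 also: cells exposed to compounds for 96 hours before viability readout; 0% = vehicle and 100% = killing control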
[12] = BT084 cell growth, single and combined drugs, ICGC_MB145, cisplatin and BGB IC40 combos (AID 1671461); details: BT084 medulloblastoma cells, drug combinations, stronger effect = higher value;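 also: cells exposed to drugs for 96 hours; 0% = vehicle DMSO and 100% = high DMSO full killing control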
[13] = RCMB18 cell growth, single agent and combined, cisplatin and BGB IC40 combos (AID 1671462); details: RCMB18 medulloblastoma cells, stronger effect = higher value;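 also: cells exposed to compound for four days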
[14] = CRL1545 cell growth, single agent and combined, cisplatin and BGB IC20 combos (AID 1671464); details: CRL1545 osteosarcoma cells, stronger effect = higher value;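 also: cells exposed to compound for 96 hours before readout; 0% = vehicle DMSO and 100% = high DMSO killing control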
[15] = measured here: with cisplatin IC20 combination, at 0.5 µM
[16] = measured here: combination with cisplatin, at 0.5 µM
[17] = measured here: combination with cisplatin, at 5 µM

NC(=O)c1ccc(I)c([N+](=O)[O-])c1
inhibition [1, 15]: 8.47% and -16.9% | inhibition ([1]; single agent, at 5 µM): -4.01% and -42.6% | inhibition ([2]; BGB IC20 combo, at 0.005 µM): 6.79% and -19.8% | inhibition ([2]; BGB IC40 combo, at 0.005 µM): -8.71% and -63.3% | inhibition ([2]; BGB IC40 combo, at 0.05 µM): 6.96% and -25.8% | inhibition ([2]; at 0.5 µM): -18.4% (inactive) and -40.8% (inactive) | inhibition ([2]; cisplatin combo, at 0.05 µM): 4.36% and -30.8% | inhibition ([2]; cisplatin combo, at 0.5 µM): -11.9% and -53.2% | inhibition ([2]; cisplatin combo, at 5 µM): -10.4% and -25.8% | inhibition ([2]; measured here: 5 uM single agent, at 5 µM): -7.67% and -25% | inhibition ([3]; at 0.5 µM): -3.89% (inactive) and -33.7% (inactive) | inhibition ([3]; measured here: combination with BGB IC40, at 0.05 µM): -3.85% and -20% | inhibition [3, 16]: -8.55% and -54.4% | inhibition [3, 17]: 14.7% and -8.48% | inhibition ([4]; at 0.5 µM): 9.09% (inactive) and -11.2% (inactive) | inhibition ([4]; measured here: with BGB IC20, at 0.5 µM): 18.2% and -8.85% | inhibition ([4]; measured here: with BGB IC20, at 5 µM): -13% and -0.795% | inhibition ([4]; measured here: with cisplatin IC20, at 0.5 µM): -4.67% and -22.1% | inhibition ([4]; measured here: with cisplatin IC20, at 5 µM): -22.8% and -21.8% | inhibition ([4]; single agent, at 5 µM): -0.511% and -17.6% | inhibition ([5]; at 0.5 µM): -9.77% (inactive) and -68.7% (inactive) | inhibition ([5]; measured here: combination with BGB at IC20, at 0.5 µM): 4.55% and -23.6% | inhibition ([5]; measured here: combination with cisplatin at IC20, at 0.5 µM): -0.612% and -98.1% | inhibition ([6]; at 0.5 µM): 2.12% (inactive) and -9.81% (inactive) | inhibition ([6]; measured here: combo with BGB at IC20, at 0.5 µM): 8.1% and -18.5% | inhibition ([6]; measured here: combo with cisplatin at IC20, at 0.5 µM): 1.77% and -5.96% | inhibition ([7]; at 0.5 µM): 4.39% (inactive) and -12.6% (inactive) | inhibition ([7]; measured here: inhibition with BGB combination, at 0.05 µM): -4.87% and -28.1% | inhibition ([7]; measured here: inhibition with cisplatin combination, at 0.05 µM): 4.41% and -26.6% | inhibition ([8]; at 0.5 µM): -3.62% (inactive) and -27.7% (inactive) | inhibition [8, 16]: 4.37% and -27.4% | inhibition [8, 17]: -55.7% and -23.8% | inhibition ([9]; at 0.5 µM): -14.6% (inactive) and -27.1% (inactive) | inhibition ([9]; measured here: BGB combination, at 0.5 µM): -12.7% and -19.7% | inhibition ([9]; measured here: BGB combination, at 5 µM): 6.5% and -14.3% | inhibition ([9]; measured here: cisplatin combination, at 0.5 µM): -24.5% and -37.3% | inhibition ([9]; measured here: cisplatin combination, at 5 µM): -16.7% and -24% | inhibition ([10]; BGB combination, concentration series, at 5 µM): 8.62% and -14.6% | inhibition ([10]; at 0.5 µM): 3.67% (inactive) and -21.5% (inactive) | inhibition ([10]; cisplatin combination, concentration series, at 5 µM): 11.7% and -8.59% | inhibition [11]: 13.4% (inactive) and -16.5% (inactive) | inhibition ([11]; measured here: combo with BGB IC20): 12.4% and -9.72% | inhibition ([11]; measured here: combo with cisplatin IC20): 18.2% and -4.93% | inhibition ([12]; at 0.5 µM): -19.3% (inactive) and -16.2% (inactive) | inhibition ([12]; cisplatin combination, at 0.5 µM): 8.84% and -1.53% | inhibition ([12]; cisplatin combination, at 5 µM): 4.99% and 0.215% | inhibition ([12]; measured here: BGB IC40 combination 0.05 uM, at 0.05 µM): 25.4% and -22.5% | inhibition ([12]; single agent, at 5 µM): -9.27% and -35.4% | inhibition ([13]; at 0.5 µM): 2.19% (inactive) and -9.96% (inactive) | inhibition ([13]; cisplatin combo, at 5 µM): 15.5% and 33.9% | inhibition ([13]; measured here: BGB IC40 combination, at 0.05 µM): -12.1% and -17.3% | inhibition [13, 16]: 21.4% and 23.8% | inhibition ([13]; single agent, at 5 µM): -9.55% and -39.2% | inhibition ([14]; at 0.5 µM): 3.31% (inactive) and -13.9% (inactive) | inhibition ([14]; measured here: with BGB IC20 combination, at 0.5 µM): -14.5% and -22.9% | inhibition [14, 15]: 10.2% and -9.34% | inhibition ([14]; single agent, at 0.05 µM): -40.1% and -19.9% | inhibition ([14]; single agent, at 5 µM): -12.7% and -3.93%
